Here are results for 26 compounds from PubChem BioAssay (NCI).

This is part of a sample that, as a whole, favours compounds with a hit. Of some 83,000 tested, about 20% had one in any assay.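 Cell lines were cultured in 96-well plates, exposed to a single compound concentration, and assessed for percent growth 48 hours later.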 Values without a mark were called inactive. Active and inactive are the calls of the source. How the source made its calls: active means growth percent below 10; inactive means the rest.

The subject of this assay is HL-60(TB) leukemia. Put plainly: NCI-60 one-dose screen, 48 h (100 = growth as untreated, 0 = no growth, -100 = all killed). To be noted: 10 µM unless noted.
Turning to `COc1cccc(Nc2ncnn3ccc(CN4CC[C@@H](N)[C@H](O)C4)c23)c1`, the growth was 73.8%. Regarding `COc1ccc2nc(C)cc(Sc3nc4ccccc4s3)c2c1`, the growth is 6.64% (active).

On to `O=C(CSc1nnc(-c2cccnc2SCc2ccccc2)o1)Nc1nc(Cl)cc(Cl)n1`, for which the growth was 98.3%.

As to `COc1cc(C(=O)/C=C/c2cccc(Nc3ccnc4cc(Cl)ccc34)c2)cc(OC)c1OC`, the growth is 5.47% (active). With `CCOc1cc2c(cc1OCC)C(c1cc(OC)c(O)cc1Cl)NCC2` (stereo unspecified), the growth was 91.7%.

Take `O=C1C=CC2(O)OC(c3ccccc3)CC(=O)C2=C1O` (stereo unspecified): the growth is 50.5%. Under `CN(C)c1ccc(/C=C(\C#N)c2cc3ccccc3[nH]2)cc1` stands 22.2%.

Regarding `C[C@H](c1nc2ccc(C#N)cc2[nH]1)[C@H]1CC[C@H]2[C@@H]3CCC4=CC(=O)CC[C@]4(C)[C@H]3CC[C@]12C`, the growth was 56.3%.

For `CSc1nc2c(c(=O)[nH]1)C(c1ccc(Cl)cc1)C1=C(N2)/C(=C/c2ccc(Cl)cc2)CNC1` (stereo unspecified), the growth was 55.4%. In the case of `CCCCCC(CCC)COC(=O)c1ccc(OC)cc1` (stereo unspecified) it was 90.5%; in that of `COc1ccc(C(=O)C(Br)C(Br)C(=O)O)cc1` (stereo unspecified), 103%. Take `COc1ccc(/C=C(/C(=O)n2cnnn2)c2cc(OC)c(OC)c(OC)c2)cc1`: the growth was 4.64% (active). For the compound `NS(=O)(=O)c1ccc(-n2ncc3c(SCc4ccccc4)ncnc32)cc1`, the growth is 88.1%. Turning to `O=S(=O)(NC1c2ccccc2Oc2ccccc21)c1cc(Cl)ccc1Cl`, the growth was 86.7%. With `O=C(CC(C(=O)c1ccccc1)N1CCN(Cc2ccccc2)CC1)c1ccccc1` (stereo unspecified), the growth was 28.5%. Consider `COc1ccc2c(c1)c(-c1nc(-c3cn(C)c4ccncc34)cs1)cn2C`, for which the growth was 81.7%.

On to `N[C@H](C(=O)O)[C@@H]1CC(Cl)=NO1`, for which the growth was 34.9% [20 µM]. `COc1ccc2c(c1)/C(=C\c1c[nH]c3ccc(F)cc13)C(=O)N2`: the growth was 88.3%. In the case of `COc1cc(C(=O)/C=C/c2ccc(N3CCN(C)CC3)cc2)cc(OC)c1OC` it was 98.2%; in that of `COc1ccccc1/C=C/C(=O)Nc1ccc(F)cc1`, 86.3%; in that of `Nc1ncnc2c1N=C(c1ccc(F)cc1)CC(c1cccc(Nc3ccnc4cc(Cl)ccc34)c1)N2` (stereo unspecified), 83.6%. In the case of `CC1(C)Oc2cc3oc(=O)ccc3cc2C[C@@H]1OCCOS(=O)(=O)c1ccc(C#N)cc1` it was 100%; in that of `C[C@@H]1CN(c2nc3c(cc2F)c(=O)c(C(=O)O)cn3C(C)(C)C)C[C@H](C)N1`, 97%; in that of `COc1ccc(-c2nn(-c3ccccc3)cc2/C=C/C(=O)NNC(=O)Nc2ccc(C)cc2)cc1`, 90.5%. Under `Cc1ccccc1-n1nnc(C(=O)Nc2ccc(-c3ccccc3)cn2)c1C` stands 28.8% [50 µM]; under `Nc1c(C(=O)Nc2ccccc2)sc2nc3c(cc12)C(=O)CCC3`, 19.4%.
